We go through 16 molecules from PubChem BioAssay.

Assay [1] can be described thus: Wnt pathway potentiators raising nuclear beta-catenin – imaging, WNT3A-conditioned medium, mouse C2C12, NPC library, primary screen (AID 1117326; in the data active means nuclear beta-catenin stimulation mostly above about 4.2%, no sharp cut-off; inactive means mostly below about 10%; further: reference of the scale not given here). Conditions: stronger effect = higher value.
Assay [2] is described as follows: stimulators of insulin release from INS-1E, primary screen, cell-based, 5 mM glucose, NPC library (AID 1117329). Further: reference of the scale not given here. Conditions: rat INS-1E insulin secretion, at 10 µM, stronger effect = higher value.
Assay [3] can be described thus: growth inhibition of GSK3B-pretreated HCT116 cells – cell-based, CellTiter-Glo, 0.2 to 20 µM (AID 1117336;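 active means compounds lowering colon cancer cell viability after pretreatment blocking the GSK3B kinase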). The settings on record: HCT116 viability after GSK3B inhibitor, at 20 µM, stronger effect = higher value.
Assay [4] can be described thus: inhibition of endothelial tube formation, primary screen, imaging, VEGF stimulated, CD31 staining, tube area, NPC library (AID 1117340;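 active means compound that reduces growth-factor-driven endothelial tube area in a mixed cell culture, no cutoff stated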). The settings on record: VEGF-stimulated ADSC/ECFC co-culture, at 10 µM, stronger effect = higher value.
The nature of assay [5]: GLP1 release stimulators, primary, NCI-H716, NPC library (AID 1117341;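 active means compound raises GLP1 secretion from the human gut endocrine cells, with no numeric limit stated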; further: reference of the scale not given here). The settings on record: NCI-H716 cells, at 10 µM, stronger effect = higher value.
A short description of assay [6]: HCT116 colon cancer cell growth inhibition, primary screen, CellTiter-Glo luminescence, NPC library (AID 1117342;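 active means compounds that lower survival of HCT116 colon cancer cells in the luminescence readout, no numeric limit stated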). The settings on record: at 20 µM (top of the series).
A short description of assay [7]: reduced SW480 viability measured with CellTiter-Glo, NPC library, primary (AID 1117343;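 active means compounds that lower viability of the colon cancer cells in the luminescence readout, with no numeric limit stated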). The settings on record: CellTiter-Glo luminescence; at 20 µM (top of the series). In general terms: Cellular ATP, detected with luciferase, serves as a proxy for viable cell number.
Assay [8] is described as follows: NPC library primary testing for decreased DLD-1 cell viability via CellTiter-Glo (AID 1117346;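 active means compounds that lower survival of DLD-1 colon cancer cells in the luminescence readout, no cutoff given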). The settings on record: DLD-1 viability, CellTiter-Glo luminescence; at 20 µM (top of the series).

Activity calls are given as the source filed them.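 How the source made its calls, unless noted: active means compound raises insulin release from rat beta cells at 5 mM glucose, no numeric limit stated; inactive means the rest.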

For the molecule `O=C(O)Cn1cnnn1`, the nuclear beta-catenin stimulation is 0.5% (inactive) in assay [1] (at 10 µM) and -0.1% in assay [1] (stimulation, at 2 µM). Also, the insulin secretion stimulation in assay [2] is -0.9% (inactive). Moreover, in assay [3], the viability decrease is -1.1% (inactive). For the same molecule, the tube area decrease in assay [4] was -3.2% (inactive). For the same molecule, in assay [5], the GLP1 secretion stimulation is 3.3% (inactive). Moreover, the inhibition of viability in assay [6] is 4.9% (inactive). Besides, the values for the viability decrease (inhibition) in assay [7] and in assay [8] were -14.8% (inactive) and 6% (inactive), respectively.
Take `CCCCCCCCCCCCCC[N+](C)(C)C`: the nuclear beta-catenin stimulation was 61.2% (active) in assay [1] (at 10 µM) and 7.5% in assay [1] (stimulation, at 2 µM). In addition, the insulin secretion stimulation in assay [2] is -0.2% (inactive). Also, the viability decrease in assay [3] is 101% (active). For the same molecule, the tube area decrease in assay [4] is 110% (active). For the same molecule, the GLP1 secretion stimulation in assay [5] is 29.7% (active). In assay [6], the inhibition of viability was 101% (active). The viability decrease (inhibition) in assay [7] was 122% (active); in assay [8], 103% (active).
With `O=C(O)COc1nn(Cc2ccccc2)c2ccccc12`, the nuclear beta-catenin stimulation in assay [1] (at 10 µM) was -0.5% (inactive); in assay [1] (stimulation, at 2 µM), 2.2%. In assay [2], the insulin secretion stimulation is -0.7% (inactive). Further, in assay [3], the viability decrease was 3.8% (inactive). Moreover, the tube area decrease in assay [4] was -13% (inactive). The GLP1 secretion stimulation in assay [5] is 1.7% (inactive). Also, the inhibition of viability in assay [6] was 8.1% (inactive). Besides, the viability decrease (inhibition) is 12.1% (inactive) in assay [7] and 8.6% (inactive) in assay [8].
For `NC(=O)NS(=O)(=O)c1ccc(Cl)cc1`, the nuclear beta-catenin stimulation in assay [1] (at 10 µM) is 1.1% (inactive); in assay [1] (stimulation, at 2 µM), 16.9%. Moreover, the insulin secretion stimulation in assay [2] is 3.4% (inactive). Also, in assay [3], the viability decrease was -3.8% (inactive). Further, the tube area decrease in assay [4] was -14.2% (inactive). Moreover, in assay [5], the GLP1 secretion stimulation is -1.2% (inactive). Also, the inhibition of viability in assay [6] was 2.5% (inactive). The values for the viability decrease (inhibition) in assay [7] and in assay [8] were -13.4% (inactive) and -2.8% (inactive), respectively.
`CCCOC(C(=O)OC1CCN(C)CC1)(c1ccccc1)c1ccccc1`: the nuclear beta-catenin stimulation was 0.8% (inactive) in assay [1] (at 10 µM) and 1.5% in assay [1] (stimulation, at 2 µM). Further, the insulin secretion stimulation in assay [2] is 0.3% (inactive). Further, the viability decrease in assay [3] was 54.2% (active). The tube area decrease in assay [4] is 19.1% (inactive). Besides, the GLP1 secretion stimulation in assay [5] is 21.3% (active). Besides, the inhibition of viability in assay [6] was 84.8% (active). The figures for the viability decrease (inhibition) in assay [7] and in assay [8] were 107% (active) and 57.7% (active), respectively.
In the case of `CCN(CC)C(=O)[C@]1(c2ccccc2)C[C@H]1CN`, the nuclear beta-catenin stimulation in assay [1] (at 10 µM) is -2.4% (inactive); in assay [1] (stimulation, at 2 µM) it was -0.9%. For the same molecule, the insulin secretion stimulation in assay [2] is 10.5% (inactive). In addition, the viability decrease in assay [3] is -13.1% (inactive). Also, the tube area decrease in assay [4] was -15.6% (inactive). Moreover, the GLP1 secretion stimulation in assay [5] was 3.7% (inactive). Moreover, the inhibition of viability in assay [6] was -3.6% (inactive). Further, the viability decrease (inhibition) was 7% (inactive) in assay [7] and 3.4% (inactive) in assay [8].
Consider `O=C(O)c1ccccc1NCCc1ccccc1`, for which the nuclear beta-catenin stimulation is 1.2% (inactive) in assay [1] (at 10 µM) and 2.5% in assay [1] (stimulation, at 2 µM). The insulin secretion stimulation in assay [2] is 0.15% (inactive). Moreover, the viability decrease in assay [3] is 42.9% (inactive). In assay [4], the tube area decrease is 22.2% (inactive). In assay [5], the GLP1 secretion stimulation is 1.4% (inactive). Besides, the inhibition of viability in assay [6] was 26.7% (inactive). Further, the viability decrease (inhibition) is 50.6% (active) in assay [7] and -1.8% (inactive) in assay [8].
Take `COc1ccc2cc(C=O)ccc2c1`: the nuclear beta-catenin stimulation in assay [1] (at 10 µM) is 0.1% (inactive); in assay [1] (stimulation, at 2 µM) it was 0.2%. The insulin secretion stimulation in assay [2] was 0.95% (inactive). Further, the viability decrease in assay [3] is 17.4% (inactive). Besides, in assay [4], the tube area decrease is -8.2% (inactive). The GLP1 secretion stimulation in assay [5] was -3.7% (inactive). Besides, in assay [6], the inhibition of viability was 16.4% (inactive). In addition, the values for the viability decrease (inhibition) in assay [7] and in assay [8] were 7% (inactive) and 5.8% (inactive), respectively.
With `CN1[C@@H]2CC[C@H]1CC(NC(=O)n1c(=O)[nH]c3ccccc31)C2` (some centres undefined), the nuclear beta-catenin stimulation in assay [1] (at 10 µM) was 1.7% (inactive); in assay [1] (stimulation, at 2 µM), 1%. Further, the insulin secretion stimulation in assay [2] is 0.4% (inactive). The viability decrease in assay [3] was -2.9% (inactive). The tube area decrease in assay [4] was -4.6% (inactive). Also, the GLP1 secretion stimulation in assay [5] was 2.8% (inactive). For the same molecule, the inhibition of viability in assay [6] was 23.7% (inactive). In addition, the values for the viability decrease (inhibition) in assay [7] and in assay [8] were 5.3% (inactive) and -7.7% (inactive), respectively.
For the molecule `O=C1CCC(=O)N1CO`, the nuclear beta-catenin stimulation in assay [1] (at 10 µM) was -2.4% (inactive); in assay [1] (stimulation, at 2 µM), -0.7%. Further, the insulin secretion stimulation in assay [2] is 3.1% (inactive). Moreover, the viability decrease in assay [3] is -0.6% (inactive). The tube area decrease in assay [4] was -5.1% (inactive). Further, the GLP1 secretion stimulation in assay [5] is -1.4% (inactive). In assay [6], the inhibition of viability is 1.8% (inactive). In addition, the viability decrease (inhibition) in assay [7] is 9.6% (inactive); in assay [8] it was -2.7% (inactive).
Consider `CCCCCCCCCCCCCCCCCC(=O)O`, for which the nuclear beta-catenin stimulation in assay [1] (at 10 µM) is 0.8% (inactive); in assay [1] (stimulation, at 2 µM), 0.7%. The insulin secretion stimulation in assay [2] is -1.2% (inactive). Also, the viability decrease in assay [3] is -8.8% (inactive). Besides, the tube area decrease in assay [4] was -12.7% (inactive). In addition, the GLP1 secretion stimulation in assay [5] is -0.3% (inactive). In addition, the inhibition of viability in assay [6] is 1.8% (inactive). Further, the viability decrease (inhibition) in assay [7] is 18.8% (inactive); in assay [8], -6.85% (inactive).
In the case of `CCNC(=O)NCCCOc1cccc(CN2CCCCC2)c1`, the nuclear beta-catenin stimulation in assay [1] (at 10 µM) was -0.4% (inactive); in assay [1] (stimulation, at 2 µM) it was -1.5%. Moreover, in assay [2], the insulin secretion stimulation was 4.7% (inactive). Further, in assay [3], the viability decrease was 1.2% (inactive). For the same molecule, in assay [4], the tube area decrease was 0.6% (inactive). Further, the GLP1 secretion stimulation in assay [5] was -0.5% (inactive). The inhibition of viability in assay [6] was 5% (inactive). The viability decrease (inhibition) in assay [7] is -19.1% (inactive); in assay [8] it was -12.6% (inactive).
For the molecule `c1ccc2sc(SN3CCOCC3)nc2c1`, the nuclear beta-catenin stimulation is 0.5% (inactive) in assay [1] (at 10 µM) and 2.1% in assay [1] (stimulation, at 2 µM). Besides, in assay [2], the insulin secretion stimulation is -2.6% (inactive). In assay [3], the viability decrease was 2.05% (inactive). In addition, the tube area decrease in assay [4] is 18.9% (inactive). Besides, the GLP1 secretion stimulation in assay [5] is -0.9% (inactive). Further, the inhibition of viability in assay [6] was -10.4% (inactive). Further, the viability decrease (inhibition) in assay [7] was 110% (active); in assay [8], 6.4% (inactive).
In the case of `N[C@@H](CSSC[C@H](N)C(=O)O)C(=O)O`, the nuclear beta-catenin stimulation in assay [1] (at 10 µM) is 1.1% (inactive); in assay [1] (stimulation, at 2 µM), 3.2%. The insulin secretion stimulation in assay [2] was -2.2% (inactive). For the same molecule, in assay [3], the viability decrease is 0.8% (inactive). Moreover, the tube area decrease in assay [4] was -4% (inactive). Moreover, the GLP1 secretion stimulation in assay [5] was 3.6% (inactive). For the same molecule, the inhibition of viability in assay [6] was -21.6% (inactive). Moreover, the viability decrease (inhibition) in assay [7] is 38.7% (inactive); in assay [8], 8.45% (inactive).
For the molecule `O=C1Nc2cc(Cl)ccc2Oc2ccccc21`, the nuclear beta-catenin stimulation in assay [1] (at 10 µM) was 0% (inactive); in assay [1] (stimulation, at 2 µM) it was -0.5%. Further, the insulin secretion stimulation in assay [2] was -0.2% (inactive). Moreover, in assay [3], the viability decrease is 55.1% (active). The tube area decrease in assay [4] was 17.8% (inactive). For the same molecule, in assay [5], the GLP1 secretion stimulation was -0.4% (inactive). Also, the inhibition of viability in assay [6] was 10.7% (inactive). In addition, the viability decrease (inhibition) in assay [7] is -6.3% (inactive); in assay [8], -57.3% (inactive).
In the case of `C=CCN1C(=O)C(CC(C)C)NC1=S` (centres undefined), the nuclear beta-catenin stimulation in assay [1] (at 10 µM) is 0% (inactive); in assay [1] (stimulation, at 2 µM) it was 0.3%. Moreover, the insulin secretion stimulation in assay [2] is -1.4% (inactive). In addition, the viability decrease in assay [3] is -1.7% (inactive). In assay [4], the tube area decrease is -6.4% (inactive). Besides, in assay [5], the GLP1 secretion stimulation is -4% (inactive). Moreover, the inhibition of viability in assay [6] is -4.1% (inactive). The viability decrease (inhibition) in assay [7] was 2.8% (active); in assay [8] it was -17.7% (inactive).
